Results from PubChem BioAssay AID2058 (Sanford-Burnham Center for Chemical Genomics, 2009).
The whole screen tested about 290,000 compounds, of which about 150 (0.052%) were called active.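 Rule for the calls: active = inhibition of at least 50% with at least 30 cells and total cytoplasm GFP at most 10,000,000; inconclusive = under 30 cells or total GFP of 10,000,000 plus; inactive = the rest.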 The full list was thinned out, with actives kept by preference. Measured potencies and affinities stand elsewhere.

The molecules below were run against G-protein coupled receptor 35 (Homo sapiens) (UniProt Q9HC97) (assay: inhibition of zaprinast-stimulated GPR35 beta-arrestin translocation – imaging, U2OS, beta-arrestin-GFP, zaprinast agonist, primary screen (AID 2058)). Settings: zaprinast antagonism, at 10 µM, active compounds read high.
Chain of G-protein coupled receptor 35 (Homo sapiens) (Q9HC97 whole entry, looked up): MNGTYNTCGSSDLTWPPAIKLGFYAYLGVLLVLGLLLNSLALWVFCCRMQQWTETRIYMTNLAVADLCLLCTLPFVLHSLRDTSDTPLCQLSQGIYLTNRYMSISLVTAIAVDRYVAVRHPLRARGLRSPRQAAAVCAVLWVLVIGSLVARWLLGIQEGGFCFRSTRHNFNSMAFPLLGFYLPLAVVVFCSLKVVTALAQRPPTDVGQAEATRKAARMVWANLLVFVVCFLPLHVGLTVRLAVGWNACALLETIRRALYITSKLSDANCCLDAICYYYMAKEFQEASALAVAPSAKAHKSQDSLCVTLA

inhibition, inactive:
CC(C)c1cc(=O)oc2c3c4c(cc12)CCCN4CCC3 -1.4%
CC1CCN(S(=O)(=O)c2cccc(S(=O)(=O)N3CCCC3)c2)CC1 4.8%
O=C(/C=C/c1ccc2ccccc2n1)c1cc(Cl)ccc1O 7.6%
CCn1cnc2cc(NCc3ccc(OC)cc3)ccc21 -12.4%
COC(=O)c1cc(-c2ccc(Cl)cc2)n[nH]1 10.8%
Cc1cccc(Cc2cnc(N3C(=N)SC(C)C3=O)s2)c1 (configuration not stated) -5.2%
COc1ccc(C(=O)/C=C/c2ccc(N(C)C)cc2)c(OC)c1 21.5%
COCC(C)NC(=S)Nc1ccccc1[N+](=O)[O-] (configuration not stated) -3.3%
O=C1C=CC(=O)N1Cc1ccccc1 4.8%
COc1ccc(CCC(=O)Nc2ccc(Cl)c(S(=O)(=O)N3CCCC3)c2)cc1 -7.8%
Cc1ccc(CCNC(=O)CCS(=O)(=O)c2ccc(Br)cc2)cc1 3.1%
Cc1ccc(F)cc1NC(=O)CSc1nc(Nc2ccccc2)nc(N2CCOCC2)n1 17.7%
COc1ccc(C(=O)Nc2ccc(Cl)cc2C(=O)NCc2ccco2)cc1 14%
COc1ccc2cc3cc(C(=O)N4CCN(c5ccccc5)CC4)oc3nc2c1 6%
COC(=O)c1ccc(Cn2nc(C)c(Br)c2C)cc1 4%
CC1=C(C(=O)OCc2ccccc2)C(c2ccccc2Cl)NC(=O)N1CCCCCC(=O)O (configuration not stated) 0.1%
CC(=O)N1CCc2cc(S(=O)(=O)CCC(=O)N3CCN(c4ccccc4F)CC3)ccc21 6.2%
CCOCCCNC(=O)C(c1ccc(Cl)cc1)N1CCN(c2ccccc2)CC1 (configuration not stated) 5.9%
Cc1nn(C(C)C(=O)NCCc2ccco2)c(=O)c2nn(-c3ccccc3)c(C)c12 (configuration not stated) -4%
O=C(CSCc1ccc(Cl)cc1)Nc1ccc(Br)cc1C(=O)O 2.2%
COC(=O)CN1C(=O)[C@H]2[C@@H](c3ccc(C)o3)N3C(=O)CN(CC4CC4)C(=O)[C@@]3(Cc3ccccc3)[C@H]2C1=O 5.1%
CC(C)c1ccc(C2C3CSCC=C3C(C#N)=C(N)C2(C#N)C#N)cc1 (configuration not stated) -18.5%
CC(=O)Nc1ccc(-c2nnc(SCc3ccccc3C#N)n2C)cc1 -3.6%
COc1ccc([C@@H]2[C@H]3CN(C(C)=O)CC=C3C(C#N)=C(N)C2(C#N)C#N)c2ccccc12 -18.9%
COc1cccc(/C=C(\C#N)c2nc3ccc(C)cc3[nH]2)c1OCC(=O)O -10.4%
CCCCC[C@H]1CN(CCCC)C(=O)[C@@H]1CC(=O)NCc1ccc(OC)cc1 8.5%
CC(=O)NS(=O)(=O)c1ccc(NC(=O)/C=C/c2cn(-c3ccccc3)nc2-c2ccccc2)cc1 -3%
COc1ccc(NC(=O)COC(=O)C2CC(=O)N(c3ccc(C)cc3)C2)cc1 (configuration not stated) -10.1%
O=C(c1cc(-c2ccccc2Cl)nc2ccccc12)N1CCOCC1 10.1%
S=c1[nH]nc(COc2ccccc2)n1/N=C/c1c(Cl)cccc1Cl 0.3%
COCCCNC(=S)N(CCCN(C)C)Cc1cc2cc3c(cc2[nH]c1=O)OCCO3 -7.4%
CC(C)c1ccc(NC(=O)CSc2nc3ccsc3c(=O)n2CCC(=O)O)cc1 6.9%
COc1ccc(-c2nnn(CC(=O)N(CCCO)C(C(=O)NC3CCCC3)c3ccc(F)cc3)n2)cc1 (configuration not stated) 4%
CCN(c1ccccc1)S(=O)(=O)c1ccc(Cl)c(NC(=O)CSc2n[nH]c(N)n2)c1 0.7%
O=C(CCN1C(=O)S/C(=C/c2ccccc2)C1=O)Nc1ccc(C(=O)O)c(O)c1 13.4%
CCC(=O)c1c[nH]c(C(=O)NCCc2ccccn2)c1 -8%
O=C(/C=C/c1ccco1)Nc1ccccc1C(=O)Nc1cccc(C(=O)O)c1 -11.1%
COc1ccccc1OCCNC(=O)Nc1cc(F)c(F)cc1Cl 3.6%
O=C(COC(=O)Cn1cnc2ccccc2c1=O)Nc1cc(Cl)ccc1[N+](=O)[O-] -6.5%
O=C(Cn1cccc1C(=O)c1ccccc1)NCCCc1ccccc1 3.3%
O=C(Nc1ccc(C2=NCCN2)cc1)c1ccc(Cl)c(C(=O)Nc2ccc(C3=NCCN3)cc2)c1 13.7%
N#CC1=C(N)C(C#N)(C#N)[C@H](c2ccoc2)[C@H]2CN(Cc3ccccc3)CC=C12 9.6%
N#C/C(=C/c1ccc(Sc2nc3ccccc3[nH]2)o1)c1cccc(F)c1 -1.5%
COc1cccc(C(=O)NC(=S)Nc2ccccc2N2CCCCC2)c1 9.4%
O=C(CCCn1c(=O)[nH]c2cc(Cl)ccc2c1=O)NCCCN1CCCC1 1.1%
COc1ccc(C2=NOC(C(=O)Nc3cccc(O)c3)C2)cc1 (configuration not stated) -13.8%
CCn1c(O)c(/C=C/C=C/C=Nc2ccccc2)sc1=S -0.5%
COc1ccc2nc(N=NC3=C(O)CC(C)(C)CC3=O)sc2c1 0.7%
N/C(=N\OC(=O)COc1ccccc1)c1ccncc1 -1.4%
COc1ccc(C2CC(c3ccc(F)cc3)=NN2c2ccccc2)cc1OC (configuration not stated) -7.1%
O=C(Nc1cccc(-c2cn3ccccc3n2)c1)c1cc2ccccc2oc1=O -3.4%
COc1ccc(NC(=S)N(CCN2CCOCC2)Cc2cc3cc4c(cc3[nH]c2=O)OCO4)cc1 -1.5%
COc1ccc(CC(=O)OCC(=O)NC(=O)NC2CCCCC2)cc1 6.4%
O=C(CCn1cccn1)Nc1ccc2c(c1)OCCO2 18.7%
Cc1ccc(C2=NN(S(C)(=O)=O)C(c3ccc4c(c3)OCO4)C2)cc1 (configuration not stated) 6.3%
CCC(Oc1ccc2ccccc2c1)C(=O)O (configuration not stated) 6.8%
O=C(CCCN1C(=O)/C(=C\c2ccccc2)SC1=S)Nc1ccc(O)cc1 23.5%
CC(=O)Nc1sc(N/N=C/c2ccc(C)cc2)nc1-c1ccc(C)cc1 -2.6%
N#Cc1c(C(F)(F)F)cc(-c2cccs2)nc1SCc1cccnc1 -12.1%
O=C(COc1ccc(S(=O)(=O)N2CCCC2)cc1Cl)N1CCN(c2ccccc2)CC1 -0.4%
O=C(CCCN1C(=O)S/C(=C\C=C\c2ccccc2)C1=O)Nc1ccc(O)cc1 18.5%
O=C(CCS(=O)(=O)c1ccc(Br)cc1)NCCc1ccccc1 -8.4%
COc1cc(/C=C(\C#N)c2nc3ccc(C)cc3[nH]2)c([N+](=O)[O-])cc1OC 2.2%
CC(NS(=O)(=O)OCC(Cl)(Cl)Cl)c1ccc(Br)cc1 (configuration not stated) 2.8%
COC(=O)c1[nH]c2cccc(C)c2c1NC(=O)CN1CCN(C(=O)c2ccco2)CC1 21.8%
CCOc1ccc(NC(=O)C(C)Oc2ccccc2C(=O)Nc2cccc(Cl)c2Cl)cc1 (configuration not stated) 12.3%
Cc1nc(N2CCC(C)CC2)c2c(C)c(C(=O)Nc3ccc(C)c(F)c3)sc2n1 24.7%
CCc1ccc(/C=C2/SC(=S)N(CCC(=O)Nc3cccnc3)C2=O)cc1 -11.4%
CCN1/C(=C/C=C/C=C/C=C/c2sc3ccccc3[n+]2CC)Sc2ccccc21 44.3%
O=C(CCCN1C(=O)/C(=C\c2cccs2)SC1=S)Nc1cccc(C(=O)O)c1 0.3%
Cc1ccc(/C(C#N)=C\c2ccc(N3CCOCC3)o2)cc1 27.2%
Nc1ccc(S(=O)(=O)NC(Cc2ccccc2)C(=O)O)cc1 (configuration not stated) -10.2%
Cc1[nH]c2ccccc2c1/C=C/c1nc2ccccc2c(=O)[nH]1 -11.7%
Oc1ccc(/C=N/Nc2nc(-c3cccnc3)nc3ccccc23)c(O)c1 8.3%
Cc1nn(-c2ccccc2)nc1C(N)=O 12.1%
O=C1/C(=C/c2ccc(Cl)cc2)NC(=S)N1Cc1cccnc1 -2.2%
CC(C(=O)NCc1ccco1)n1nc(-c2ccccc2)c2cc(Cl)ccc21 (configuration not stated) 7.1%
COC(=O)c1cnn(-c2ccc(F)cc2F)c1/C=N/NC(N)=S 17.4%
COc1ccc(OCC(O)CNC(=O)Nc2ccccc2)cc1 (configuration not stated) 1.5%
Cc1ccccc1COc1ccc2oc(C)c(C(=O)O)c2c1 -10.4%
COc1cccc(Cn2cccc(NC(=O)NCc3ccccc3)c2=O)c1 -1%
CCN(CC)c1ccc(/C=C(\C#N)c2ccccn2)cc1 15.1%
CC(CCc1ccccc1)NC(=O)CCN1N=C(c2ccccc2)CCC1=O (configuration not stated) -14.8%
N=c1c2c3c(sc2ncn1N)CCC3 4.1%
CC(C)CCn1c(CN2CCOCC2)nc2c1c(=O)n(C)c(=O)n2C -9.6%
Cc1nc2c(C(=O)NCc3ccc4c(c3)OCO4)cnn2c(C)c1Cc1ccc(F)cc1Cl -16.4%

inhibition, active:
Cc1[nH]c2ccccc2c1/C=C/c1cc[n+](C)cc1 71.2%
CSc1nc(Cl)c(C#N)c(-c2ccc(C)cc2)n1 61.8%
Oc1ccc(C2=NN(c3ccccc3)C(c3ccc(F)cc3)C2)cc1 (configuration not stated) 78.6%
CCN(CC)c1ccc(/C=C2\SC(=O)N(C(C)C)C2=O)o1 102%
CC(C)(C=O)C1=CC(=O)c2ccccc2C1=O 78.8%
CCN1CC=C2C(C#N)=C(N)C(C#N)(C#N)C(CCc3ccccc3)C2C1 (configuration not stated) 90.4%
